Test results as given in the supplement of paper PMC11001985.
Values without a mark were called inactive.

Compound: C#CCNC(=O)CCSSCCC(=O)NCCc1ccc(C=O)c(C=O)c1
Assay: lysine labeling ratio R10:1 (500 µM / 50 µM probe), SILAC-ABPP in living cells; higher = lower intrinsic lysine reactivity toward the probe, active = 2 or less
Details: HeLa; probe concentrations 500 vs 50 µM
How it was run: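 R, given per lysine, is the filtered median high-probe/low-probe MS1 peptide ratio, with the median then taken across forward and reverse replicates. Cells were living SILAC light and heavy HeLa cells in PBS at room temperature, labelled with 50 µM or 500 µM of an alkyne-tagged, disulfide-linked lysine probe. The ceiling applied is 20.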

Chain of UniProt P49368 (P49368 whole entry): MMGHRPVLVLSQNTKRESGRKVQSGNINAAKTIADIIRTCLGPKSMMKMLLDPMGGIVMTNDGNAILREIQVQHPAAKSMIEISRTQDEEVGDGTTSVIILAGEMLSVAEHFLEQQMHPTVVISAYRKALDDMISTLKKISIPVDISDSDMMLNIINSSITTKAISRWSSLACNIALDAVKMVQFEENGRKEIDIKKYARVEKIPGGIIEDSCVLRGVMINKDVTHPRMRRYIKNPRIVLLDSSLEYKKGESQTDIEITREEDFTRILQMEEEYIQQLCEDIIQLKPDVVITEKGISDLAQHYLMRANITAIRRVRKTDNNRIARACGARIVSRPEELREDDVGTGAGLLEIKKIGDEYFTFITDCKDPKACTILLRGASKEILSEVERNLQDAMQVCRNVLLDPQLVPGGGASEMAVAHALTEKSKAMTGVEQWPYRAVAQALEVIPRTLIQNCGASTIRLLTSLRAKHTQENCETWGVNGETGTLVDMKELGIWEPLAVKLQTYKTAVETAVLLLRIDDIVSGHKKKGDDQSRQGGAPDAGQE
Chain of UniProt P48509 (P48509 whole entry): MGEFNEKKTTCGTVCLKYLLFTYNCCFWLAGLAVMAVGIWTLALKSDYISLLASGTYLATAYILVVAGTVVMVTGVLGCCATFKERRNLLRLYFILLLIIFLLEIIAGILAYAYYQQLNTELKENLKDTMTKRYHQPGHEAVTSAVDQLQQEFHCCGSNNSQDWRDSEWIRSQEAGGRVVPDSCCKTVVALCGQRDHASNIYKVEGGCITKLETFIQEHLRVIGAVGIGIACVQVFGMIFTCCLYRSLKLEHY
Chain of UniProt Q9Y6N7 (Q9Y6N7 whole entry): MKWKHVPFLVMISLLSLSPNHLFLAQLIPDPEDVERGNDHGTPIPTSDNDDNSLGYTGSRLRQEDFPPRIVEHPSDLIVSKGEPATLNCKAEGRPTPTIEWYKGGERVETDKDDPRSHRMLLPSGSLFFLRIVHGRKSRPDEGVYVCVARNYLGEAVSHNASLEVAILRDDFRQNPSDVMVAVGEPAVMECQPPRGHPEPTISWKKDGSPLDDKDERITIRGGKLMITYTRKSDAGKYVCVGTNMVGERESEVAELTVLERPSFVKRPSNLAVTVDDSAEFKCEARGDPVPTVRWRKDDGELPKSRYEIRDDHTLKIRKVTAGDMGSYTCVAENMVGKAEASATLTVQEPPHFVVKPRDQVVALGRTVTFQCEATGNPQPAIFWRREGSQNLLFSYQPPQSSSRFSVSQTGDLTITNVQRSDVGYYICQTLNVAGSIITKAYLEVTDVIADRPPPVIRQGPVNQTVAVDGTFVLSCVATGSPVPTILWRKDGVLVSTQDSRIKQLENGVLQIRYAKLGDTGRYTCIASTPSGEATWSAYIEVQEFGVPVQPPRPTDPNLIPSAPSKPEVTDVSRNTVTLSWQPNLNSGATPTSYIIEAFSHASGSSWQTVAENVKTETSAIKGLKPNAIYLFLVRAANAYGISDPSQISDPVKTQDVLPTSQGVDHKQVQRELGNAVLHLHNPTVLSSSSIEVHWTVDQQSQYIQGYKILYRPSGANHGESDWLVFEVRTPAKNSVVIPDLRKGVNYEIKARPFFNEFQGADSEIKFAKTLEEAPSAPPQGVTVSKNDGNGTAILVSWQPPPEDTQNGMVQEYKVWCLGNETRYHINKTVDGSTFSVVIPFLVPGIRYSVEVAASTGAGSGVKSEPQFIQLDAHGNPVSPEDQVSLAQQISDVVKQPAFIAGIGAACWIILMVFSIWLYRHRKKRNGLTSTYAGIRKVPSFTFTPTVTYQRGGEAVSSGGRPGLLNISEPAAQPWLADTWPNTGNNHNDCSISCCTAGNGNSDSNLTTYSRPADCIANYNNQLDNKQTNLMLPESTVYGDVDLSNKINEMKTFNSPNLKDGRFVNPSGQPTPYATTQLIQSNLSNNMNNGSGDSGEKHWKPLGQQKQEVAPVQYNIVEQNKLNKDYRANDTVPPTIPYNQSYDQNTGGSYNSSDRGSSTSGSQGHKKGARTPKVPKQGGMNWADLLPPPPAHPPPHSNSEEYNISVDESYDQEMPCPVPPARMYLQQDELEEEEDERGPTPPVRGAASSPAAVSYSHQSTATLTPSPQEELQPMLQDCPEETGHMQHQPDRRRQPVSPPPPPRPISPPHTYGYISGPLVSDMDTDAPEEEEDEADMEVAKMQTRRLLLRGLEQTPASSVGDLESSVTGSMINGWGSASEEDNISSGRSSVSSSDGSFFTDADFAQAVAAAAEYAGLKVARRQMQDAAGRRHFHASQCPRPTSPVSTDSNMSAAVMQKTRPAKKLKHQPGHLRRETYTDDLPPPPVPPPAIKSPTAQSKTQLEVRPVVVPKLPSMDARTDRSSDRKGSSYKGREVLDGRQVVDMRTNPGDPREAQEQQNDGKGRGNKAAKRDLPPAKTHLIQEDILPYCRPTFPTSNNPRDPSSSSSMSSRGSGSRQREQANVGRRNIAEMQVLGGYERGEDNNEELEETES
Chain of UniProt P52272 (P52272 whole entry): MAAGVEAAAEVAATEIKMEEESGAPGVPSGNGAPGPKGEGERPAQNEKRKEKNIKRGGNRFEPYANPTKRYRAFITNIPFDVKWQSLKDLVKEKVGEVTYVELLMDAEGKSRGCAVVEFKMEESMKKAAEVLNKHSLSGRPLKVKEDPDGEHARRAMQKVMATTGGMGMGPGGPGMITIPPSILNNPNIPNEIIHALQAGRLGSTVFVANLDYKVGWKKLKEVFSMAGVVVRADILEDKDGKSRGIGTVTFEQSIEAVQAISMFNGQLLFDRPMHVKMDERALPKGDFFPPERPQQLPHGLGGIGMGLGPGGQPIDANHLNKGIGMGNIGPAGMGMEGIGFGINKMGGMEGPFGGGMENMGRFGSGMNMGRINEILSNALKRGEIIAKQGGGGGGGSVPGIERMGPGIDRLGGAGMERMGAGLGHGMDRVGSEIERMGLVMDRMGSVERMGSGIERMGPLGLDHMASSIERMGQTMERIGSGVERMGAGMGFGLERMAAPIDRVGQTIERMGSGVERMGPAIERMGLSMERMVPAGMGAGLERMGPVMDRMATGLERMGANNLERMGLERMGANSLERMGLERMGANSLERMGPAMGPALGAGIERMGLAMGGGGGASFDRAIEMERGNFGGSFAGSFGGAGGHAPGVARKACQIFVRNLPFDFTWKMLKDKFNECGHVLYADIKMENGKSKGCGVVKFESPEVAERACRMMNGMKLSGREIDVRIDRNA
Chain of UniProt O75390 (O75390 whole entry): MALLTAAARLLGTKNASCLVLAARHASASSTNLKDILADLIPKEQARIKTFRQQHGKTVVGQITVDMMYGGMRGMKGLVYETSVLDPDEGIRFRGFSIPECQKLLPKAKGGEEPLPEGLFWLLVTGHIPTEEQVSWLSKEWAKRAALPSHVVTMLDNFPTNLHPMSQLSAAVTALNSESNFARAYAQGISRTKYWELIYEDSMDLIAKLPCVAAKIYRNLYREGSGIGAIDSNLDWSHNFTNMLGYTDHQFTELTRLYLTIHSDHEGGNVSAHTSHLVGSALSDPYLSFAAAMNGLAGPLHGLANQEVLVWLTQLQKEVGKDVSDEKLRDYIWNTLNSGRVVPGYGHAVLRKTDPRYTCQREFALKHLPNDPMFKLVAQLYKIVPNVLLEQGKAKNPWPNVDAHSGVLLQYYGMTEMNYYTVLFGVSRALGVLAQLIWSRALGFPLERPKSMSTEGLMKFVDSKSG
Chain of UniProt P02768 (P02768 whole entry): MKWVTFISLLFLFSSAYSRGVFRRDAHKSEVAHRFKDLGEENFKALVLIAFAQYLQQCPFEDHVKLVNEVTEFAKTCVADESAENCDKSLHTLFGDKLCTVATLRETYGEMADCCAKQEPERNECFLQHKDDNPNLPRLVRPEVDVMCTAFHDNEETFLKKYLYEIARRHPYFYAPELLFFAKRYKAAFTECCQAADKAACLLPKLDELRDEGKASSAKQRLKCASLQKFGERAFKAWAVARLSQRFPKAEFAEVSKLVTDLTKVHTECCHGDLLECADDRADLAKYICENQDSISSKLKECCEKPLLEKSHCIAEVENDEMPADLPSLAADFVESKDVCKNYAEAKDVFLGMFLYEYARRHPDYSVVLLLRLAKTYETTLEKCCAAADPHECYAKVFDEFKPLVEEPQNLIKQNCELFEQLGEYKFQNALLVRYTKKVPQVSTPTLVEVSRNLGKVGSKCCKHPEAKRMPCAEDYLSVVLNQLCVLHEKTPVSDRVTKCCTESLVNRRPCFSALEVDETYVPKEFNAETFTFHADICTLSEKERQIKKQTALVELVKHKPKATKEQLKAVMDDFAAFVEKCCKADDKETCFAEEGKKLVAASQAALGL
Chain of UniProt Q16629 (Q16629 whole entry): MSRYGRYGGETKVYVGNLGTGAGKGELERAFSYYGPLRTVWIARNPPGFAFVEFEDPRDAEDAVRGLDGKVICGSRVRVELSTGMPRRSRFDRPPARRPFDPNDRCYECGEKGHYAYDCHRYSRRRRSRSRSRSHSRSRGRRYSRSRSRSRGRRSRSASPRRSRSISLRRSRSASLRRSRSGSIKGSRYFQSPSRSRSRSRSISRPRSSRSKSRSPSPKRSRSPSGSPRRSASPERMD
Chain of UniProt P06576 (P06576 whole entry): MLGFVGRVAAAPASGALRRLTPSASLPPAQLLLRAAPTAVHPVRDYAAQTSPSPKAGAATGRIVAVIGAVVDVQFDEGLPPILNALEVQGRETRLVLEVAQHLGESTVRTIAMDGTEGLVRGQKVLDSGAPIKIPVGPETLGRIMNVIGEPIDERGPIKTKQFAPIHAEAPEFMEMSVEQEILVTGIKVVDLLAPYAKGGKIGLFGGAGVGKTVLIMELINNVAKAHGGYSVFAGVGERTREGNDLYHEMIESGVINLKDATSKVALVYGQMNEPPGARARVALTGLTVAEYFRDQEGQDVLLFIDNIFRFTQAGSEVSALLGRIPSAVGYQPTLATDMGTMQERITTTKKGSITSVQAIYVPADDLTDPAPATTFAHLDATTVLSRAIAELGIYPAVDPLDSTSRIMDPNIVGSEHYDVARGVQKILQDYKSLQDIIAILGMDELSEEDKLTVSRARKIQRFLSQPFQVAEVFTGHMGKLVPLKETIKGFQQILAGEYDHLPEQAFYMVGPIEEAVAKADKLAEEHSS

Target	lysine labeling ratio R10:1
EPHA5 (lysine site: K194) (UniProt P54756)	2.4
UniProt P61088 (lysine site: K82)	1.19 (active)
CD109 (lysine site: K1105) (UniProt Q6YHK3)	1.09 (active)
TSPAN6 (lysine site: K179) (UniProt O43657)	1.94 (active)
UniProt P02768 (lysine site: K438)	10
DSC2 (lysine site: K270) (UniProt Q02487)	2.49
FOLR1 (lysine site: K97) (UniProt P15328)	4.12
KTN1 (lysine site: K559) (UniProt Q86UP2)	1.4 (active)
UniProt Q9NYQ6 (lysine site: K324)	0.873 (active)
EPHB4 (lysine site: K474) (UniProt P54760)	0.746 (active)
RPL4 (lysine site: K106) (UniProt P36578)	2.43
LGALS1 (lysine site: K108) (UniProt P09382)	1.62 (active)
UniProt Q9UHN6 (lysine site: K1220)	2.87
UniProt P0C0S5 (lysine site: K14)	1.12 (active)
TFRC (lysine site: K672) (UniProt P02786)	3
APOA4 (lysine site: K79) (UniProt P06727)	1.22 (active)
IARS (lysine site: K375) (UniProt P41252)	1.66 (active)
ITGB1 (lysine site: K87) (UniProt P05556)	2.04
PDIA4 (lysine site: K245) (UniProt P13667)	1.07 (active)
TCP1 (lysine site: K400) (UniProt P17987)	2.68
RDX (lysine site: K556) (UniProt P35241)	1.52 (active)
UniProt P62750 (lysine site: K152)	4.64
EDIL3 (lysine site: K444) (UniProt O43854)	3.53
EIF3H (lysine site: K274) (UniProt O15372)	1.92 (active)
PPIA (lysine site: K155) (UniProt P62937)	2.47

Target	lysine labeling ratio R10:1
CCT3 (lysine site: K78) (UniProt P49368)	4.07
MYH9 (lysine site: K1181) (UniProt P35579)	3.53
UniProt Q16629 (lysine site: K70)	1.67 (active)
HNRNPM (lysine site: K651) (UniProt P52272)	2.28
SMOC1 (lysine site: K223) (UniProt Q9H4F8)	4.99
UniProt Q8WXI7 (lysine site: K13558)	5.1
LAMP1 (lysine site: K337) (UniProt P11279)	6.57
CKAP4 (lysine site: K405) (UniProt Q07065)	1.2 (active)
HNRNPU (lysine site: K265) (UniProt Q00839)	2.4
ALDOC (lysine site: K111) (UniProt P09972)	6.08
UniProt P55285 (lysine site: K365)	0.61 (active)
UniProt Q92729 (lysine site: K440)	1.22 (active)
UniProt Q15149 (lysine site: K1718)	4.36
LY6D (lysine site: K46) (UniProt Q14210)	1.33 (active)
UniProt P06576 (lysine site: K522)	3.5
LAMA5 (lysine site: K255) (UniProt O15230)	2.33
CCT3 (lysine site: K249) (UniProt P49368)	1.76 (active)
ALDOA (lysine site: K42) (UniProt P04075)	3
UniProt Q9H336 (lysine site: K242)	2.36
ROBO1 (lysine site: K490) (UniProt Q9Y6N7)	2.81
VAPB (lysine site: K174) (UniProt O95292)	1.61 (active)
HSPD1 (lysine site: K96) (UniProt P10809)	3.85
UniProt Q15149 (lysine site: K2025)	4.19
F13A1 (lysine site: K258) (UniProt P00488)	1.15 (active)
SPTAN1 (lysine site: K1856) (UniProt Q13813)	5.67

Target	lysine labeling ratio R10:1
UniProt O15354 (lysine site: K405)	1.9 (active)
ACTN4 (lysine site: K331) (UniProt O43707)	1.71 (active)
CD151 (lysine site: K127) (UniProt P48509)	2.31
SEMA3C (lysine site: K158) (UniProt Q99985)	5.63
CDCP1 (lysine site: K71) (UniProt Q9H5V8)	2.07
UniProt P62244 (lysine site: K71)	3.24
UniProt Q8N441 (lysine site: K30)	3.03
LAMB1 (lysine site: K215) (UniProt P07942)	2.29
LRP1 (lysine site: K3803) (UniProt Q07954)	3.09
CD151 (lysine site: K132) (UniProt P48509)	2.31
UniProt Q86V81 (lysine site: K134)	4.23
P4HB (lysine site: K81) (UniProt P07237)	6.39
UniProt Q15149 (lysine site: K4173)	1.95 (active)
ROBO1 (lysine site: K316) (UniProt Q9Y6N7)	6.23
CD151 (lysine site: K186) (UniProt P48509)	6.68
CCT3 (lysine site: K203) (UniProt P49368)	4.58
LRP1 (lysine site: K806) (UniProt Q07954)	1.57 (active)
UniProt Q15149 (lysine site: K4480)	1.74 (active)
UniProt Q15149 (lysine site: K2255)	4.45
UniProt P16144 (lysine site: K662)	1.57 (active)
CS (lysine site: K43) (UniProt O75390)	4.66
EEF1G (lysine site: K241) (UniProt P26641)	1.4 (active)
S100A11 (lysine site: K55) (UniProt P31949)	1.54 (active)
LAMC1 (lysine site: K1039) (UniProt P11047)	3.94
